# Data: paper PMC4102417
# System: murine 3T3 fibroblasts
# Assay: primary screen, percent viability or growth; higher = less effect of the substance
# Protocol: Similarly, for measuring the cytotoxicity concentration (CC50) for 3T3 fibroblast cells, cultures were incubated with drugs for 72 hours and developed using Alamar Blue (Alamar Biosciences Inc, Sacramento, CA) as previously described.
row,SMILES,Mammalian (3T3) cell % growth at 10 uM [%]
1,COC1=CC(=O)C(O)=C/C1=C\C=C\c1ccccc1,0.8
2,CC(C)C[C@H]1C(=O)N2CCC[C@H]2[C@]2(O)O[C@](NC(=O)[C@@H]3C=C4c5cccc6[nH]c(Br)c(c56)C[C@H]4N(C)C3)(C(C)C)C(=O)N12.CS(=O)(=O)O,92.1
3,COc1cc(O)c(C(=O)/C=C/c2ccc(O)c(OC)c2)c(OC)c1,10.2
4,CC1OC(=O)C(C(C)C)NC(=O)C(C(C)C)OC(=O)C(C(C)C)NC(=O)C(C)OC(=O)C(C(C)C)NC(=O)C(C(C)C)OC(=O)C(C(C)C)NC(=O)C(C)OC(=O)C(C(C)C)NC(=O)C(C(C)C)OC(=O)C(C(C)C)NC1=O (stereo not shown),16.4
5,CNc1ccc(C(=O)CC(O)CCC(C)C2OC(=O)CC(O)CC(=O)CC(O)CC(O)CC(O)CC(O)CC3(O)CC(O)C(C(=O)OC)C(CC(O[C@@H]4O[C@H](C)[C@@H](O)[C@H](N)[C@@H]4O)/C=C/C=C/C=C/C=C\C=C/C=C/C=C/C2C)O3)cc1 (stereo partly shown),97.3
6,COc1cc2c(cc1OC)C1C(=O)c3ccc4oc(C(C)C)cc4c3OC1CO2 (stereo not shown),39.7
7,O=c1cc(-c2ccccc2)oc2cc(O)cc(O)c12,43
8,CN(C)CCC=C1c2ccccc2CCc2ccccc21,100
9,CN(C)CCCN1c2ccccc2Sc2ccccc21.Cl,98.7
10,CC[C@@H](C(=O)[C@@H](C)[C@@H](O)[C@H](C)CCc1ccc(C)c(O)c1C(=O)O)[C@H]1O[C@](CC)([C@H]2CC[C@](O)(CC)[C@H](C)O2)C[C@@H]1C,50.1
11,O=C1C=C2C(=CCOC2O)O1 (stereo not shown),0.5
12,COc1cc(O)c(C(=O)/C=C/c2ccc(OC)c(O)c2)c(OC)c1,6
13,CC(=O)Oc1ccc(Cl)c2cccnc12,0.5
14,CCN(CC)CCOc1ccc(C(=C(Cl)c2ccccc2)c2ccccc2)cc1,100
15,CC1CCC2(NC1)OC1CC3C4CCC5CC(O)CCC5(C)C4CCC3(C)C1C2C.Cl (stereo not shown),100
16,COc1cc2c(cc1OC)C1C(=O)c3c(cc4c(c3O)C=CC(C)(C)O4)OC1CO2 (stereo not shown),34.3
17,Cl.Fc1ccc(C2CCNCC2COc2ccc3c(c2)OCO3)cc1 (stereo not shown),100
18,CC(=O)OC1CC2C(C)(C)C(=O)C=CC2(C)C2CCC3(C)C(=CC(=O)OC3c3ccoc3)C12C (stereo not shown),56.1
19,OCCN1CCN(CCCN2c3ccccc3Sc3ccc(Cl)cc32)CC1,66.6
20,CC(CC(O)C1OC1(C)C)C1CCC2(C)C3=CCC4C(C)(C)C(=O)CCC4(C)C3CCC12C (stereo not shown),100

row,SMILES,Mammalian (3T3) cell % growth at 10 uM [%]
1,CCCCC(CC)CNC(=N)NC(=N)NCCCCCCNC(=N)NC(=N)NCC(CC)CCCC.Cl.Cl (stereo not shown),12.3
2,CCCC(C(=O)OCCN(CC)CC)(c1ccccc1)c1ccccc1,100
3,CC12CCC3C(CCC4CC(O)CCC43C)C1CCC2=O (stereo not shown),100
4,Clc1ccc2c(c1)C(N1CCNCC1)=Nc1ccccc1O2,98
5,CC(C)COCC(CN(Cc1ccccc1)c1ccccc1)N1CCCC1.Cl (stereo not shown),89.6
6,C[C@@](Cc1ccc(O)c(O)c1)(NN)C(=O)O,17.7
7,COc1cc(O)c2c(c1)C(=O)c1cc(C)cc(O)c1C2=O,96.8
8,C=C1C2CCC3(C)C(c4ccoc4)OC(=O)CC13OC1CC(OC(C)=O)C(C)(C)C(CC(=O)OC)C12C (stereo not shown),84.1
9,CC[C@H](C)C(=O)O[C@H]1CCC=C2C=C[C@H](C)[C@H](CC[C@@H]3C[C@@H](O)CC(=O)O3)[C@H]21,2.9
10,Cl.OC(c1cc(C(F)(F)F)nc2c(C(F)(F)F)cccc12)C1CCCCN1 (stereo not shown),94.7
11,CSc1ccc2c(c1)N(CCC1CCCCN1C)c1ccccc1S2 (stereo not shown),45.7
12,COc1cc(NC(C)CCCN)c2ncccc2c1.O=P(O)(O)O.O=P(O)(O)O (stereo not shown),91.1
13,COc1cc(OC)c2c(=O)c(OC)c(-c3ccc(OC)c(OC)c3)oc2c1,43.3
14,COc1ccc2cc3[n+](cc2c1OC)CCc1cc2c(cc1-3)OCO2,75.8
15,O=c1c(-c2cc(O)c(O)c(O)c2)coc2cc(O)c(O)c(O)c12,73.7
16,CC(=O)OC1CC2C(C)(C)C(O)CCC2(C)C2CCC3(C)C(c4ccoc4)OC(=O)C4OC43C12C (stereo not shown),76.3
17,CCC1(O)CC2CN(CCc3c([nH]c4ccccc34)C(C(=O)OC)(c3cc4c(cc3OC)N(C)C3C(O)(C(=O)OC)C(OC(C)=O)C5(CC)C=CCN6CCC43C65)C2)C1.O=S(=O)(O)O (stereo not shown),36.2
18,CC(C)=CCc1c2c(c3occ(-c4ccc(O)c(O)c4)c(=O)c3c1O)C=CC(C)(C)O2,4.1
19,COc1cc(-c2cc(=O)c3c(O)c(OC)c(OC)c(OC)c3o2)cc(OC)c1OC,4
20,Oc1cc2c(cc1O)C1c3ccc(O)c(O)c3OCC1(O)C2 (stereo not shown),100
